# Columns and labels:
# Assay in all cases: SPOT peptide array binding signal intensity (averaged, normalized) (arbitrary units (background-subtracted, floor 0; scale differs between SH3 domains)); higher = stronger binding of the SH3 domain to the peptide
# CaNbp2 = molecular target: CaNbp2
# Procedure: (§1)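 GST-tagged SH3 domains from S. cerevisiae (Sc), A. gossypii (Ag), C. albicans (Ca) and S. pombe (Sp) were incubated at 10 ug/ml overnight at 4 C on cellulose SPOT membranes carrying 292 synthetic 15-mer peptides mined from the S. cerevisiae proteome (cysteines replaced by serines). Binding was detected with anti-GST antibody, HRP secondary and chemiluminescence, quantified with Genespotter, and reported as normalized spot intensities averaged over biological replicates.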
# CaRvs167 = molecular target: CaRvs167
# Procedure: as §1
# CaRvs167-3 = molecular target: CaRvs167-3
# Procedure: as §1
# CaSho1 = molecular target: CaSho1
# Procedure: as §1
# CaSla1-D1-D2 = molecular target: CaSla1-D1-D2
# Procedure: as §1
# CaSla1-D3 = molecular target: CaSla1-D3
# Procedure: as §1
# ScAbp1 = molecular target: ScAbp1
# Procedure: as §1
# ScBbc1 = molecular target: ScBbc1
# Procedure: as §1
# ScBem1-D1 = molecular target: ScBem1-D1
# Procedure: as §1
# ScBzz1-D1 = molecular target: ScBzz1-D1
# Procedure: as §1
# ScBzz1-D2 = molecular target: ScBzz1-D2
# Procedure: as §1
# ScCyk3 = molecular target: ScCyk3
# Procedure: as §1
# ScFus1 = molecular target: ScFus1
# Procedure: as §1
# ScHof1 = molecular target: ScHof1
# Procedure: as §1
# ScHse1 = molecular target: ScHse1
# Procedure: as §1
# ScLsb1 = molecular target: ScLsb1
# Procedure: as §1
# ScLsb2 = molecular target: ScLsb2
# Procedure: as §1
# ScLsb3 = molecular target: ScLsb3
# Procedure: as §1
# ScLsb4 = molecular target: ScLsb4
# Procedure: as §1
# ScMyo3 = molecular target: ScMyo3
# Procedure: as §1
# ScMyo5 = molecular target: ScMyo5
# Procedure: as §1
# ScNbp2 = molecular target: ScNbp2
# Procedure: as §1
# ScPex13 = molecular target: ScPex13
# Procedure: as §1
# ScRvs167 = molecular target: ScRvs167
# Procedure: as §1
# ScSho1 = molecular target: ScSho1
# Procedure: as §1
# ScSla1-D1-D2 = molecular target: ScSla1-D1-D2
# Procedure: as §1
# ScSla1-D3 = molecular target: ScSla1-D3
# Procedure: as §1
# SpAbp1-D1 = molecular target: SpAbp1-D1
# Procedure: as §1
# SpBbc1 = molecular target: SpBbc1
# Procedure: as §1
# SpBzz1-D1 = molecular target: SpBzz1-D1
# Procedure: as §1
# SpBzz1-D2 = molecular target: SpBzz1-D2
# Procedure: as §1
# SpCyk3 = molecular target: SpCyk3
# Procedure: as §1
# SpHof1 = molecular target: SpHof1
# Procedure: as §1
# SpHof1-2 = molecular target: SpHof1-2
# Procedure: as §1
# SpHof1-3 = molecular target: SpHof1-3
# Procedure: as §1
# SpHse1 = molecular target: SpHse1
# Procedure: as §1
# SpLsb1 = molecular target: SpLsb1
# Procedure: as §1
# SpLsb4 = molecular target: SpLsb4
# Procedure: as §1
# SpMyo1 = molecular target: SpMyo1
# Procedure: as §1
# SpNbp2 = molecular target: SpNbp2
# Procedure: as §1
# SpPex13 = molecular target: SpPex13
# Procedure: as §1
# SpRvs167 = molecular target: SpRvs167
# Procedure: as §1
# SpSla1-D1-D2 = molecular target: SpSla1-D1-D2
# Procedure: as §1
# SpSla1-D3 = molecular target: SpSla1-D3
# Procedure: as §1
# AgAbp1 = molecular target: AgAbp1
# Procedure: as §1
# AgBbc1 = molecular target: AgBbc1
# Procedure: as §1
# AgBem1-D1 = molecular target: AgBem1-D1
# Procedure: as §1
# AgBzz1-D1 = molecular target: AgBzz1-D1
# Procedure: as §1
# AgBzz1-D2 = molecular target: AgBzz1-D2
# Procedure: as §1
# AgCyk3 = molecular target: AgCyk3
# Procedure: as §1
# AgFus1 = molecular target: AgFus1
# Procedure: as §1
# AgHof1 = molecular target: AgHof1
# Procedure: as §1
# AgHse1 = molecular target: AgHse1
# Procedure: as §1
# AgLsb1 = molecular target: AgLsb1
# Procedure: as §1
# AgLsb4 = molecular target: AgLsb4
# Procedure: as §1
# AgMyo5 = molecular target: AgMyo5
# Procedure: as §1
# AgNbp2 = molecular target: AgNbp2
# Procedure: as §1
# AgRvs167 = molecular target: AgRvs167
# Procedure: as §1
# AgSho1 = molecular target: AgSho1
# Procedure: as §1
# AgSla1-D1-D2 = molecular target: AgSla1-D1-D2
# Procedure: as §1
# AgSla1-D3 = molecular target: AgSla1-D3
# Procedure: as §1
# CaAbp1-D1 = molecular target: CaAbp1-D1
# Procedure: as §1
# CaAbp1-D2 = molecular target: CaAbp1-D2
# Procedure: as §1
# CaBbc1 = molecular target: CaBbc1
# Procedure: as §1
# CaBem1-D1 = molecular target: CaBem1-D1
# Procedure: as §1
# CaBzz1-D1 = molecular target: CaBzz1-D1
# Procedure: as §1
# CaBzz1-D2 = molecular target: CaBzz1-D2
# Procedure: as §1
# CaCyk3 = molecular target: CaCyk3
# Procedure: as §1
# CaFus1 = molecular target: CaFus1
# Procedure: as §1
# CaHof1 = molecular target: CaHof1
# Procedure: as §1
# CaHse1 = molecular target: CaHse1
# Procedure: as §1
# CaLsb1 = molecular target: CaLsb1
# Procedure: as §1
# CaLsb4 = molecular target: CaLsb4
# Procedure: as §1
# CaMyo5 = molecular target: CaMyo5
# Procedure: as §1
binder,measurement,setting,value
VQKRKLPLPGSIASA,SPOT peptide array binding signal intensity,CaNbp2,70
same,SPOT peptide array binding signal intensity,CaRvs167,2.17
same,SPOT peptide array binding signal intensity,CaRvs167-3,4.62
same,SPOT peptide array binding signal intensity,CaSho1,≤ 0
same,SPOT peptide array binding signal intensity,CaSla1-D1-D2,118
same,SPOT peptide array binding signal intensity,CaSla1-D3,≤ 0
same,SPOT peptide array binding signal intensity,ScAbp1,100
same,SPOT peptide array binding signal intensity,ScBbc1,30.1
same,SPOT peptide array binding signal intensity,ScBem1-D1,16.5
same,SPOT peptide array binding signal intensity,ScBzz1-D1,21.2
same,SPOT peptide array binding signal intensity,ScBzz1-D2,10
same,SPOT peptide array binding signal intensity,ScCyk3,≤ 0
same,SPOT peptide array binding signal intensity,ScFus1,≤ 0
same,SPOT peptide array binding signal intensity,ScHof1,0.5
same,SPOT peptide array binding signal intensity,ScHse1,63
same,SPOT peptide array binding signal intensity,ScLsb1,≤ 0
same,SPOT peptide array binding signal intensity,ScLsb2,≤ 0
same,SPOT peptide array binding signal intensity,ScLsb3,525
same,SPOT peptide array binding signal intensity,ScLsb4,11.5
same,SPOT peptide array binding signal intensity,ScMyo3,≤ 0
same,SPOT peptide array binding signal intensity,ScMyo5,1.5
same,SPOT peptide array binding signal intensity,ScNbp2,≤ 0
same,SPOT peptide array binding signal intensity,ScPex13,1
same,SPOT peptide array binding signal intensity,ScRvs167,340
same,SPOT peptide array binding signal intensity,ScSho1,50
same,SPOT peptide array binding signal intensity,ScSla1-D1-D2,180
same,SPOT peptide array binding signal intensity,ScSla1-D3,32.5
same,SPOT peptide array binding signal intensity,SpAbp1-D1,174
same,SPOT peptide array binding signal intensity,SpBbc1,0.5
same,SPOT peptide array binding signal intensity,SpBzz1-D1,232
same,SPOT peptide array binding signal intensity,SpBzz1-D2,≤ 0
same,SPOT peptide array binding signal intensity,SpCyk3,15
same,SPOT peptide array binding signal intensity,SpHof1,197
same,SPOT peptide array binding signal intensity,SpHof1-2,253
same,SPOT peptide array binding signal intensity,SpHof1-3,397
same,SPOT peptide array binding signal intensity,SpHse1,34.1
same,SPOT peptide array binding signal intensity,SpLsb1,50.6
same,SPOT peptide array binding signal intensity,SpLsb4,275
same,SPOT peptide array binding signal intensity,SpMyo1,≤ 0
same,SPOT peptide array binding signal intensity,SpNbp2,7
same,SPOT peptide array binding signal intensity,SpPex13,≤ 0
same,SPOT peptide array binding signal intensity,SpRvs167,55.4
same,SPOT peptide array binding signal intensity,SpSla1-D1-D2,16.2
same,SPOT peptide array binding signal intensity,SpSla1-D3,≤ 0
RSKRLFPVRPMATAH,SPOT peptide array binding signal intensity,AgAbp1,39.5
same,SPOT peptide array binding signal intensity,AgBbc1,36.2
same,SPOT peptide array binding signal intensity,AgBem1-D1,89
same,SPOT peptide array binding signal intensity,AgBzz1-D1,13
same,SPOT peptide array binding signal intensity,AgBzz1-D2,11.5
same,SPOT peptide array binding signal intensity,AgCyk3,3
same,SPOT peptide array binding signal intensity,AgFus1,190
same,SPOT peptide array binding signal intensity,AgHof1,3.5
same,SPOT peptide array binding signal intensity,AgHse1,632
same,SPOT peptide array binding signal intensity,AgLsb1,3
same,SPOT peptide array binding signal intensity,AgLsb4,51
same,SPOT peptide array binding signal intensity,AgMyo5,0.5
same,SPOT peptide array binding signal intensity,AgNbp2,218
same,SPOT peptide array binding signal intensity,AgRvs167,4.33
same,SPOT peptide array binding signal intensity,AgSho1,79
same,SPOT peptide array binding signal intensity,AgSla1-D1-D2,469
same,SPOT peptide array binding signal intensity,AgSla1-D3,10.2
same,SPOT peptide array binding signal intensity,CaAbp1-D1,451
same,SPOT peptide array binding signal intensity,CaAbp1-D2,414
same,SPOT peptide array binding signal intensity,CaBbc1,128
same,SPOT peptide array binding signal intensity,CaBem1-D1,7
same,SPOT peptide array binding signal intensity,CaBzz1-D1,53
same,SPOT peptide array binding signal intensity,CaBzz1-D2,51.5
same,SPOT peptide array binding signal intensity,CaCyk3,64.5
same,SPOT peptide array binding signal intensity,CaFus1,402
same,SPOT peptide array binding signal intensity,CaHof1,≤ 0
same,SPOT peptide array binding signal intensity,CaHse1,14.2
same,SPOT peptide array binding signal intensity,CaLsb1,0.5
same,SPOT peptide array binding signal intensity,CaLsb4,502
same,SPOT peptide array binding signal intensity,CaMyo5,≤ 0
same,SPOT peptide array binding signal intensity,CaNbp2,366
same,SPOT peptide array binding signal intensity,CaRvs167,27.8
same,SPOT peptide array binding signal intensity,CaRvs167-3,93.5
same,SPOT peptide array binding signal intensity,CaSho1,544
same,SPOT peptide array binding signal intensity,CaSla1-D1-D2,95
same,SPOT peptide array binding signal intensity,CaSla1-D3,22
same,SPOT peptide array binding signal intensity,ScAbp1,4
same,SPOT peptide array binding signal intensity,ScBbc1,10
same,SPOT peptide array binding signal intensity,ScBem1-D1,5
same,SPOT peptide array binding signal intensity,ScBzz1-D1,1.5
same,SPOT peptide array binding signal intensity,ScBzz1-D2,2
same,SPOT peptide array binding signal intensity,ScCyk3,216
same,SPOT peptide array binding signal intensity,ScFus1,255
same,SPOT peptide array binding signal intensity,ScHof1,1
same,SPOT peptide array binding signal intensity,ScHse1,998
same,SPOT peptide array binding signal intensity,ScLsb1,14.5
same,SPOT peptide array binding signal intensity,ScLsb2,≤ 0
same,SPOT peptide array binding signal intensity,ScLsb3,1050
same,SPOT peptide array binding signal intensity,ScLsb4,32.5
same,SPOT peptide array binding signal intensity,ScMyo3,5.5
same,SPOT peptide array binding signal intensity,ScMyo5,3
same,SPOT peptide array binding signal intensity,ScNbp2,384
same,SPOT peptide array binding signal intensity,ScPex13,3.5
same,SPOT peptide array binding signal intensity,ScRvs167,256
same,SPOT peptide array binding signal intensity,ScSho1,661
same,SPOT peptide array binding signal intensity,ScSla1-D1-D2,212
same,SPOT peptide array binding signal intensity,ScSla1-D3,34
same,SPOT peptide array binding signal intensity,SpAbp1-D1,118
same,SPOT peptide array binding signal intensity,SpBbc1,≤ 0
same,SPOT peptide array binding signal intensity,SpBzz1-D1,142
same,SPOT peptide array binding signal intensity,SpBzz1-D2,0.5
same,SPOT peptide array binding signal intensity,SpCyk3,5.5
same,SPOT peptide array binding signal intensity,SpHof1,99.2
same,SPOT peptide array binding signal intensity,SpHof1-2,5.5
same,SPOT peptide array binding signal intensity,SpHof1-3,550
same,SPOT peptide array binding signal intensity,SpHse1,350
same,SPOT peptide array binding signal intensity,SpLsb1,3
same,SPOT peptide array binding signal intensity,SpLsb4,624
same,SPOT peptide array binding signal intensity,SpMyo1,1
same,SPOT peptide array binding signal intensity,SpNbp2,235
same,SPOT peptide array binding signal intensity,SpPex13,11
same,SPOT peptide array binding signal intensity,SpRvs167,52.2
same,SPOT peptide array binding signal intensity,SpSla1-D1-D2,1
same,SPOT peptide array binding signal intensity,SpSla1-D3,13
